# Experimental data as given in publication PMC7862700, “An all-to-all approach to the identification of sequence-specific readers for epigenetic DNA modifications on cytosine”.
# Assays:
# Assay in all cases: DAPPL (digital affinity profiling via proximity ligation, sequencing); 10 mM Tris-HCl pH 7.5, 50 mM NaCl, 1 mM DTT, 4% glycerol, room temperature, 30 min; GST-TFs on glutathione beads, 16-mer random dsDNA library, 0.1% formaldehyde crosslink after washing; high values mean tight binding
# FLI1 = target: T1, FLI1 (Homo sapiens, UniProt Q01543 1-452); settings: protein: recombinant; tags: N-terminal GST; dsDNA, one strand shown
# T1 sequence: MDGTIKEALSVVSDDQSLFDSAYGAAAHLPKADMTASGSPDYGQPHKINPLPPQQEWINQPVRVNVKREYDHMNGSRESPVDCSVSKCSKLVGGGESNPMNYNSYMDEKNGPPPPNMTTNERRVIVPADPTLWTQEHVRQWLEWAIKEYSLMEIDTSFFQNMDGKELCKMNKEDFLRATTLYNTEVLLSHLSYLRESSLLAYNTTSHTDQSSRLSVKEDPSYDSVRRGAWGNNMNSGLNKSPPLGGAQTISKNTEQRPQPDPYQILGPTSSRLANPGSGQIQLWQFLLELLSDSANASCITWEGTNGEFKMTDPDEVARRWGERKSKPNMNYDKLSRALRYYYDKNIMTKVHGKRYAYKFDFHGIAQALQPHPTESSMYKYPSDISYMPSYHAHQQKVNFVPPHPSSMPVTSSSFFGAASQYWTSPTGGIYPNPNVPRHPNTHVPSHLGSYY
# In short: (§1)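 Pools were built from human transcription factors expressed in yeast as GST fusions, captured on glutathione beads and DNA-barcoded, along with a tag-only sample. Incubation with 200 nmole of a 16-mer random double-stranded DNA library lasted 30 min at room temperature in Tris/NaCl/DTT/glycerol buffer, and was followed by washing, 0.1% formaldehyde crosslinking, proximity ligation, PCR amplification and Illumina NextSeq500 sequencing. Binding signal is the quotient of each hexamer's read frequency for a factor and its frequency for the tag-only sample.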
# ELK1 = target: T2, ELK1 (Homo sapiens, UniProt P19419 1-428); settings: protein: recombinant; tags: N-terminal GST; dsDNA, one strand shown
# T2 sequence: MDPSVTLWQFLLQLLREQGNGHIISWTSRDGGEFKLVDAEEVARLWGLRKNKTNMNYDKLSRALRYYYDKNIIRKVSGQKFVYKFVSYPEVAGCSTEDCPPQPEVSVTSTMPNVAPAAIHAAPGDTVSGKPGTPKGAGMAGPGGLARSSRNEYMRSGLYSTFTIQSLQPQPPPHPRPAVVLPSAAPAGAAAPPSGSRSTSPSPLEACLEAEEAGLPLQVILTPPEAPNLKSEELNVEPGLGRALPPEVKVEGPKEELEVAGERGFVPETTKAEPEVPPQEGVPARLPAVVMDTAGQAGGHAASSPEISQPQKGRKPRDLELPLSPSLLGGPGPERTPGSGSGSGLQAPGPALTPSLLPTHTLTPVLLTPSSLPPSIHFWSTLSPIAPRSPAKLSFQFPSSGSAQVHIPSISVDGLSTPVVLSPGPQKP
# In short: as §1
# GABPA = target: T3, GABPA (Homo sapiens, UniProt Q06546 1-454); settings: protein: recombinant; tags: N-terminal GST; dsDNA, one strand shown
# T3 sequence: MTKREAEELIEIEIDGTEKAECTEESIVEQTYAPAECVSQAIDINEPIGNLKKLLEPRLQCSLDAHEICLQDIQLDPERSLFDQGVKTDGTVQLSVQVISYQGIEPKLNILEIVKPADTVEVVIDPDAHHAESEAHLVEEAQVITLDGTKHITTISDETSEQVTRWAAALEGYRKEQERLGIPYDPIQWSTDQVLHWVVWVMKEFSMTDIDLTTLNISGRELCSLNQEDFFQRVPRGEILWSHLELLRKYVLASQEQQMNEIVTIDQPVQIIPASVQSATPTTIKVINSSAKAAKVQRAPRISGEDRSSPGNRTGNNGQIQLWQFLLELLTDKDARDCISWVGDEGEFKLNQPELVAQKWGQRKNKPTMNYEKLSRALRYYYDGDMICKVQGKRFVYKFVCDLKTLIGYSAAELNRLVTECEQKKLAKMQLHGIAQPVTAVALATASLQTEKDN
# In short: as §1
# ERG = target: T4, ERG (Homo sapiens, UniProt P11308 1-479); settings: protein: recombinant; tags: N-terminal GST; dsDNA, one strand shown
# T4 sequence: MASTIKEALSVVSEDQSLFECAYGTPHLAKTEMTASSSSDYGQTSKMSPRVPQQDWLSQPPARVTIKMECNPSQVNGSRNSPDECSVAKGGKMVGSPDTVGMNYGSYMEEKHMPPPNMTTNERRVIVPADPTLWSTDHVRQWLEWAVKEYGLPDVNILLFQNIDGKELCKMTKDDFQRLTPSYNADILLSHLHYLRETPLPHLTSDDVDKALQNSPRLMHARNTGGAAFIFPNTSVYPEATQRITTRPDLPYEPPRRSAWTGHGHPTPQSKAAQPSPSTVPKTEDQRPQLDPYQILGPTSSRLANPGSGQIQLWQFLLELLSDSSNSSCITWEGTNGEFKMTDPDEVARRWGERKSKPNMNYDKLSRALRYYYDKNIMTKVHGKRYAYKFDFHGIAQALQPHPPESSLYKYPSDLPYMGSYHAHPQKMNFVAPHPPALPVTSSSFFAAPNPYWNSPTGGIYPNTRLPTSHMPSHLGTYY
# In short: as §1
# ELF1 = ELF1 (Homo sapiens, UniProt P32519 1-619); settings: protein: recombinant; tags: N-terminal GST; dsDNA, one strand shown
# ELF1, sequence (P32519 whole entry): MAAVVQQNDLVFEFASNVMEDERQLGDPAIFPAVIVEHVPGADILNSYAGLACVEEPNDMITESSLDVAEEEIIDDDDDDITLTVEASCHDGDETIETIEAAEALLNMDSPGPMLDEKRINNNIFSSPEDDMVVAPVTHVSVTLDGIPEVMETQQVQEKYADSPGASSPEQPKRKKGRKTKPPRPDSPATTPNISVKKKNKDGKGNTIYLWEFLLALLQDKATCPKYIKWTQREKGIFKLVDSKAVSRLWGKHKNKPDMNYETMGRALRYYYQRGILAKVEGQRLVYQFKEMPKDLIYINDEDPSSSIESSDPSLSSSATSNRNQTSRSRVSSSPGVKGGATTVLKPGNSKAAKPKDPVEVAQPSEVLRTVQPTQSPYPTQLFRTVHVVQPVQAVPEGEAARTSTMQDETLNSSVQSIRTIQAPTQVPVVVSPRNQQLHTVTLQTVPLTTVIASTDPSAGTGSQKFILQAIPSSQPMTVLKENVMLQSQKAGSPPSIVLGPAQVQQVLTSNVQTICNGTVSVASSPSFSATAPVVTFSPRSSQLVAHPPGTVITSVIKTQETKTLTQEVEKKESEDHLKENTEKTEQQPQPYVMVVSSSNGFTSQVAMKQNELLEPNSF
# In short: as §1
# EHF = target: T5, EHF (Homo sapiens, UniProt Q9NZC4 1-300); settings: protein: recombinant; tags: N-terminal GST; dsDNA, one strand shown
# T5 sequence: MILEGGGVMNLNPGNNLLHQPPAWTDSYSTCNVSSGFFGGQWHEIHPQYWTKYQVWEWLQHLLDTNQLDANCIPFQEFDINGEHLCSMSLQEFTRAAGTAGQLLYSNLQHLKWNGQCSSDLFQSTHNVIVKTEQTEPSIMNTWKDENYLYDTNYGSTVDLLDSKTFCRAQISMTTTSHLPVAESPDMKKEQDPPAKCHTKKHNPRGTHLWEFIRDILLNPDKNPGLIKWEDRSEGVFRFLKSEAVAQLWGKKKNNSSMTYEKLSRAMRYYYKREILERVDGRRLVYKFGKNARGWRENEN
# In short: as §1
# SPI1 = SPI1 (Homo sapiens, UniProt P17947 1-270); settings: protein: recombinant; tags: N-terminal GST; dsDNA, one strand shown
# In short: as §1
# SPIB = SPIB (Homo sapiens, UniProt Q01892 1-262); settings: protein: recombinant; tags: N-terminal GST; dsDNA, one strand shown
# SPIB, sequence (Q01892 whole entry): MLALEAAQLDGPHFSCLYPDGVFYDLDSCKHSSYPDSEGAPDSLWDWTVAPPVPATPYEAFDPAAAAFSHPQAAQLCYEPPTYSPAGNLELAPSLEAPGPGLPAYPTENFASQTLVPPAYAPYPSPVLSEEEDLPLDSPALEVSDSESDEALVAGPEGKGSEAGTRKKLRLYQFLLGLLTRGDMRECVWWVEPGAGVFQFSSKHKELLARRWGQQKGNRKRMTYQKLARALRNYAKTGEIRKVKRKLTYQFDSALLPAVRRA
# In short: as §1
# ELK3 = target: T6, ELK3 (Homo sapiens, UniProt P41970 1-407); settings: protein: recombinant; tags: N-terminal GST; dsDNA, one strand shown
# T6 sequence: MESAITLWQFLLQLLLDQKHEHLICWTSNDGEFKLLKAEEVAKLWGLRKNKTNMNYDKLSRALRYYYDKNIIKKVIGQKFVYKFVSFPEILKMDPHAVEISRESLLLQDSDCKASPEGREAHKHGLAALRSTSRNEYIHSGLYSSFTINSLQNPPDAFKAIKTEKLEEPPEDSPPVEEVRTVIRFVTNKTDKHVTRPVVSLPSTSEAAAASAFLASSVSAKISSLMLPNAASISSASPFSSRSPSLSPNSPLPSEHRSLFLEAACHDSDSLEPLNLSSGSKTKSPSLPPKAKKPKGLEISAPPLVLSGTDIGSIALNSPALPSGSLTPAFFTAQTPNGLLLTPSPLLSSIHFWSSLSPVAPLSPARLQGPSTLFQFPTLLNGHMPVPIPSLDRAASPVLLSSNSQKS
# In short: as §1
# FEV = target: T7, FEV (Homo sapiens, UniProt Q99581 1-238); settings: protein: recombinant; tags: N-terminal GST; dsDNA, one strand shown
# T7 sequence: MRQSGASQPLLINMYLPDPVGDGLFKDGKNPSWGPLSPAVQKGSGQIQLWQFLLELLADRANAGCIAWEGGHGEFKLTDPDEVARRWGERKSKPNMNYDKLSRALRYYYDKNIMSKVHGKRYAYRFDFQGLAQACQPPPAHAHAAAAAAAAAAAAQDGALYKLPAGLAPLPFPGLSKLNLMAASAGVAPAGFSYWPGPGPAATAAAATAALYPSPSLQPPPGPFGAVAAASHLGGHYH
# In short: as §1
# ETV5 = ETV5 (Homo sapiens, UniProt P41161 1-510); settings: protein: recombinant; tags: N-terminal GST; dsDNA, one strand shown
# ETV5, sequence (P41161 whole entry): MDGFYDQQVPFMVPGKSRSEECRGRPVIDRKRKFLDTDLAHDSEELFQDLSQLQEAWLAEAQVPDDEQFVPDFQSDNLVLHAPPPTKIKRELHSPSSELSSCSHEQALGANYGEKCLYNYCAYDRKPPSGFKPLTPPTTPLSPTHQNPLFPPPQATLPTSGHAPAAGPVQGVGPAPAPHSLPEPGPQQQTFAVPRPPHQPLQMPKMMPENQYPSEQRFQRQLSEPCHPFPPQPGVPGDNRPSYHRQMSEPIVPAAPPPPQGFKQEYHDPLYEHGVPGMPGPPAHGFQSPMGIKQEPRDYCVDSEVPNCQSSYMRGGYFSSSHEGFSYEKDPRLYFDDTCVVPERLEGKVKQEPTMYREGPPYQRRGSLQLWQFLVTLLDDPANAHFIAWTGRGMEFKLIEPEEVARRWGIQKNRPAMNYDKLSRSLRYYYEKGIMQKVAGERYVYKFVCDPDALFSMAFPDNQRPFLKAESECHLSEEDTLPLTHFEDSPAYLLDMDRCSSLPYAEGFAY
# In short: as §1
# HSF1 = HSF1 (Homo sapiens, UniProt Q00613 1-529); settings: protein: recombinant; tags: N-terminal GST; chain copies: 3; dsDNA, one strand shown
# HSF1, sequence (Q00613 whole entry): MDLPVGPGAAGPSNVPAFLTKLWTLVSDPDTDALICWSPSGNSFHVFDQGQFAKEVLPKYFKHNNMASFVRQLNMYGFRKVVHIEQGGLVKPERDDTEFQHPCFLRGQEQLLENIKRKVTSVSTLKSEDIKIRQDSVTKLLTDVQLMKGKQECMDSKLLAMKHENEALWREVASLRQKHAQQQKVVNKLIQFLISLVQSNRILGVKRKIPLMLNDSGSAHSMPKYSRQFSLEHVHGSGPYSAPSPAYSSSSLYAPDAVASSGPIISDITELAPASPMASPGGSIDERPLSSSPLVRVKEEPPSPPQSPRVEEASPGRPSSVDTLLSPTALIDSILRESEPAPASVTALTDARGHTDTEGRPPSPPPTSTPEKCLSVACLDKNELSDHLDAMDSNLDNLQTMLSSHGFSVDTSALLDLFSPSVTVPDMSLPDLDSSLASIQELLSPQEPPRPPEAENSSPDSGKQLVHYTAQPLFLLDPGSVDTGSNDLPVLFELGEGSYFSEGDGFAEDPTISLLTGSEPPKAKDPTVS
# In short: as §1
# SPIC = target: T8, SPIC (Homo sapiens, UniProt Q8N5J4 1-248); settings: protein: recombinant; tags: N-terminal GST; dsDNA, one strand shown
# T8 sequence: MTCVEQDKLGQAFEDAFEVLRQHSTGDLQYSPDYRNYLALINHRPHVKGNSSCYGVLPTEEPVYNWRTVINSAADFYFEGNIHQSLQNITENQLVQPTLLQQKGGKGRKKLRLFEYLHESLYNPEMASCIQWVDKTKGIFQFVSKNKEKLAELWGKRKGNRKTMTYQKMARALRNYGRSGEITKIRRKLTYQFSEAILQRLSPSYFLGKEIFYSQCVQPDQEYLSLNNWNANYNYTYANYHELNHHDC
# In short: as §1
# ELF4 = ELF4 (Homo sapiens, UniProt Q99607 1-663); settings: protein: recombinant; tags: N-terminal GST; dsDNA, one strand shown
# ELF4, sequence (Q99607 whole entry): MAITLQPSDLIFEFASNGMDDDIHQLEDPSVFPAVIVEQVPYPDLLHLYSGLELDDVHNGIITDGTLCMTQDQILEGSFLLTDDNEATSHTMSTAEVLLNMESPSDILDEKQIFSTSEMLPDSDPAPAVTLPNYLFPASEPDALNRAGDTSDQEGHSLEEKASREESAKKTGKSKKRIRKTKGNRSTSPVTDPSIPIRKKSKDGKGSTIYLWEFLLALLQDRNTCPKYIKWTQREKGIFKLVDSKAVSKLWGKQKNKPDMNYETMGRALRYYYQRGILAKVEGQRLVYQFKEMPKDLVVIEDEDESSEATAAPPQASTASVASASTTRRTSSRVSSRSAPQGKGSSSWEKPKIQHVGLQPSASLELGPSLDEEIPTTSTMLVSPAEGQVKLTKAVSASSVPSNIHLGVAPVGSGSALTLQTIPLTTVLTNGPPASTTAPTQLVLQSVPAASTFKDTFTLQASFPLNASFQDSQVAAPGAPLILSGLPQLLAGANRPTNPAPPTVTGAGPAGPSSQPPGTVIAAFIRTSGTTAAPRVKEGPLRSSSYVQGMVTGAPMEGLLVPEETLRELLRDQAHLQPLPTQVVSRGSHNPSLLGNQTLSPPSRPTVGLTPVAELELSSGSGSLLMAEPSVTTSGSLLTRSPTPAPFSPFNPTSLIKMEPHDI
# In short: as §1
# ELK4 = target: T9, ELK4 (Homo sapiens, UniProt P28324-2 1-405); settings: protein: recombinant; tags: N-terminal GST; dsDNA, one strand shown
# T9 sequence: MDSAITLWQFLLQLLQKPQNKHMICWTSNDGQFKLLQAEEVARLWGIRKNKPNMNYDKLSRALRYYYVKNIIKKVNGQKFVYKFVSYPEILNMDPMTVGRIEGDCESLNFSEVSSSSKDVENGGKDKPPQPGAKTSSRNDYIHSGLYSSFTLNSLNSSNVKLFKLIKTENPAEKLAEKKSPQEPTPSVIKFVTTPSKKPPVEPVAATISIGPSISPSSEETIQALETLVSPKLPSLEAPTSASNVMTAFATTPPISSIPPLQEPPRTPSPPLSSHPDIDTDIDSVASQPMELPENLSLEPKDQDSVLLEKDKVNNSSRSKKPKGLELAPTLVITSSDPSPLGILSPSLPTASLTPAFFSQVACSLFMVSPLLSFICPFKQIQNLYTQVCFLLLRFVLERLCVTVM
# In short: as §1
# ETV2 = target: T10, ETV2 (Homo sapiens, UniProt O00321 1-342); settings: protein: recombinant; tags: N-terminal GST; dsDNA, one strand shown
# T10 sequence: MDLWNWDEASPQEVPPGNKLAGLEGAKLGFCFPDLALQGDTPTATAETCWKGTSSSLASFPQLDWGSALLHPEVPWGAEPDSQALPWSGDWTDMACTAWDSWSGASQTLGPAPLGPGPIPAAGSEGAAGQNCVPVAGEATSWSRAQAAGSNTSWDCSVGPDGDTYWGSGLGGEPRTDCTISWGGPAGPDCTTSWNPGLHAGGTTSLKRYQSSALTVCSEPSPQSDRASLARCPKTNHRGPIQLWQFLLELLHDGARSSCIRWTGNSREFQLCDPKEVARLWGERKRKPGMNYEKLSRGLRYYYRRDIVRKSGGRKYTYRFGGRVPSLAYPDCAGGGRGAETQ
# In short: as §1
# ELF3 = target: T11, ELF3 (Homo sapiens, UniProt P78545 1-371); settings: protein: recombinant; tags: N-terminal GST; dsDNA, one strand shown
# T11 sequence: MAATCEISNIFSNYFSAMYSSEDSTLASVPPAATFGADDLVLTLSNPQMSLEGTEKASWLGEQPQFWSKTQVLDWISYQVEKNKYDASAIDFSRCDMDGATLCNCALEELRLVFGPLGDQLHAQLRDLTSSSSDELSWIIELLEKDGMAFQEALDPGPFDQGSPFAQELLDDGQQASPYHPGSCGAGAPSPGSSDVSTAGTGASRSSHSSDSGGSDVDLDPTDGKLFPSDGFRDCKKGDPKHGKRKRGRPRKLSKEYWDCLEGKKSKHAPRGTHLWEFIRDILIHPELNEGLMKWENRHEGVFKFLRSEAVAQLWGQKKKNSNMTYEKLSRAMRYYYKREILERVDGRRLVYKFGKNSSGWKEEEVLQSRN
# In short: as §1
# CRX = CRX (Homo sapiens, UniProt O43186 1-299); settings: protein: recombinant; tags: N-terminal GST; dsDNA, one strand shown
# CRX, sequence (O43186 whole entry): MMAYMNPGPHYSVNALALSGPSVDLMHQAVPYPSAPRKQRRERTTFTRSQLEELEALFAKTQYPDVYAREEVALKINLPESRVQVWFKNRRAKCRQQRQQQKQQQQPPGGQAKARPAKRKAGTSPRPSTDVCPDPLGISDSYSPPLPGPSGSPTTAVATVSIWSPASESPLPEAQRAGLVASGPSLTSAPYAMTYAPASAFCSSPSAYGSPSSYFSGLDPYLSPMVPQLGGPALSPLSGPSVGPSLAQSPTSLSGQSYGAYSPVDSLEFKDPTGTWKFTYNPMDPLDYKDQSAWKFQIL
# In short: as §1
# ETV1 = ETV1 (Homo sapiens, UniProt P50549 1-477); settings: protein: recombinant; tags: N-terminal GST; dsDNA, one strand shown
# ETV1, sequence (P50549 whole entry): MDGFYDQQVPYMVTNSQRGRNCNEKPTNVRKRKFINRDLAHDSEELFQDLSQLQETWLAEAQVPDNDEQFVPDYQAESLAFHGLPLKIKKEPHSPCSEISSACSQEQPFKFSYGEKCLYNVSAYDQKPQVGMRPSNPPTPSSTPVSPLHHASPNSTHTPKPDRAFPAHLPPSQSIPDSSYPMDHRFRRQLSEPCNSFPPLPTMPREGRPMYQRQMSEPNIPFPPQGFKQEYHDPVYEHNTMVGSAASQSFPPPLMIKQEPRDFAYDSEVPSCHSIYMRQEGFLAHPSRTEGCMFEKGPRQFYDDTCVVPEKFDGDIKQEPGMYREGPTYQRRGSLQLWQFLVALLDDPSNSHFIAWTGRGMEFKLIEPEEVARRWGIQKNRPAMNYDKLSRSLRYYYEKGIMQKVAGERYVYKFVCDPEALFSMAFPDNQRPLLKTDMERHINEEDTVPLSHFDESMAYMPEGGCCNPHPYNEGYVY
# In short: as §1
sequence,measurement,setting,value
AGAAGC,binding signal,FLI1,"1.11 fold enrichment (6-mer frequency, TF over GST control)"
same,binding signal,ELK1,"1.15 fold enrichment (6-mer frequency, TF over GST control)"
same,binding signal,GABPA,"1.12 fold enrichment (6-mer frequency, TF over GST control)"
same,binding signal,ERG,"1.16 fold enrichment (6-mer frequency, TF over GST control)"
same,binding signal,ELF1,"1.08 fold enrichment (6-mer frequency, TF over GST control)"
same,binding signal,EHF,"1.21 fold enrichment (6-mer frequency, TF over GST control)"
same,binding signal,SPI1,"1.22 fold enrichment (6-mer frequency, TF over GST control)"
same,binding signal,SPIB,"1.15 fold enrichment (6-mer frequency, TF over GST control)"
same,binding signal,ELK3,"1.1 fold enrichment (6-mer frequency, TF over GST control)"
same,binding signal,FEV,"1.14 fold enrichment (6-mer frequency, TF over GST control)"
same,binding signal,ETV5,"1.12 fold enrichment (6-mer frequency, TF over GST control)"
same,binding signal,HSF1,"1.96 fold enrichment (6-mer frequency, TF over GST control)"
same,binding signal,SPIC,"1.28 fold enrichment (6-mer frequency, TF over GST control)"
same,binding signal,ELF4,"1.13 fold enrichment (6-mer frequency, TF over GST control)"
same,binding signal,ELK4,"1.07 fold enrichment (6-mer frequency, TF over GST control)"
same,binding signal,ETV2,"1.22 fold enrichment (6-mer frequency, TF over GST control)"
same,binding signal,ELF3,"1.09 fold enrichment (6-mer frequency, TF over GST control)"
same,binding signal,CRX,"1.32 fold enrichment (6-mer frequency, TF over GST control)"
same,binding signal,ETV1,"1.11 fold enrichment (6-mer frequency, TF over GST control)"
